Results on 6 molecules are retold here after PubChem BioAssay.

Each structure is given as a SMILES string. Results filed as inconclusive are left out. Active and inactive are the calls of the source. Unless noted, no cut-off is given here; in the data, nearly all actives have AC50 up to about 26 µM.

For orientation: AC50 means the midpoint of the concentration-response curve, whichever way the signal moves.

Assay [1] can be described thus: growth inhibition of DIPG glioma cells, dose response, cell-based, SU-DIPG-XVII, MIPE5.0, CellTiter-Glo, qHTS (AID 1347060).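 For AC50: cells exposed to compound for 48 hours before viability readout.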 The conditions noted are these: SU-DIPG-XVII viability, CellTiter-Glo ATP luminescence.
Assay [2] in a line: growth inhibition of DIPG glioma cells, dose response, cell-based, SU-DIPG-XIII, MIPE4.0, CellTiter-Glo, qHTS (AID 1347061; cut-off not given, nearly all actives have AC50 up to about 37 µM;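 note: cells exposed to compound for 48 hours before readout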). Conditions: SU-DIPG-XIII viability, CellTiter-Glo ATP luminescence. Background: In ATP-based viability assays light output follows the ATP content of the culture.
A short description of assay [3]: growth inhibition of DIPG glioma cells, dose response, cell-based, JHH-DIPG-1, MIPE4.0, CellTiter-Glo, qHTS (AID 1347062; cut-off not given, nearly all actives have AC50 up to about 27 µM;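 for AC50: cells exposed to compound for two days before readout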). Conditions: JHH-DIPG-1 viability, CellTiter-Glo ATP luminescence.
A short description of assay [4]: growth inhibition of DIPG glioma cells, dose response, cell-based, SU-DIPG-IV, MIPE4.0, CellTiter-Glo, qHTS (AID 1347063; cut-off not given, nearly all actives have AC50 up to about 30 µM;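 note: compound exposure lasted 48 hours before the viability readout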). The conditions noted are these: SU-DIPG-IV viability, CellTiter-Glo ATP luminescence.
The nature of assay [5]: growth inhibition of DIPG glioma cells, dose response, cell-based, SU-DIPG-XIII, MIPE5.0, CellTiter-Glo, qHTS (AID 1347064; cut-off not given, nearly all actives have AC50 up to about 23 µM;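 for AC50: cells exposed to compound for 48 hours before the viability read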). Conditions: SU-DIPG-XIII viability, CellTiter-Glo ATP luminescence.
A short description of assay [6]: SU-DIPG-VI glioma cell viability, MIPE4.0 library, CellTiter-Glo luminescence, qHTS (AID 1347066; cut-off not given, nearly all actives have AC50 up to about 30 µM;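 note: cells exposed to compound for 48 hours before readout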). The conditions noted are these: CellTiter-Glo ATP luminescence.
A short description of assay [7]: JHH-DIPG-1 glioma cell viability, MIPE5.0 library, CellTiter-Glo luminescence, qHTS (AID 1347067).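 Note: cells exposed to compound for 48 hours before readout.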 The conditions noted are these: JHH-DIPG-1 glioma viability, CellTiter-Glo ATP luminescence.
The nature of assay [8]: SU-DIPG-XXV glioma cell viability, MIPE5.0 library, qHTS (AID 1347068; cut-off not given, nearly all actives have IC50 up to about 30 µM). For orientation: In qHTS, concentration-response curves come from the screen itself.
Assay [9] is described as follows: sensitizers of A549 cells to miR-34 induction, primary screen, imaging, A549 dox-inducible miR-34, nuclei and caspase counts (AID 1347080;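 active = compounds whose cell count with miR-34 switched on is under 0.7 times the count with it off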). The conditions noted are these: A549 miR-34 inducible, Hoechst nuclei count, 48 h.
Assay [10] can be described thus: survival rescue of mitochondrial mutant cells in low glucose, primary screen, MELAS cybrids, Rieske KO mouse fibroblasts, CellTiter-Glo (AID 1508586;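 active = mean z-score across replicates of 1.96 or higher in either the MELAS or the Rieske mutant cell line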;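 note: z relative to plate mean and SD of compound and empty wells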).
Assay [11] in a line: viability loss in pontine glioma line – cell-based, SU-DIPG-XXV, MIPE5.0, CellTiter-Glo, qHTS, dose response (AID 1347065).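 Note: cells exposed to compound for 48 hours before ATP readout.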 The conditions noted are these: CellTiter-Glo ATP luminescence.
Assay [12] in a line: modifiers of HSF1 nuclear foci, imaging, Selleck Cancer Library (AID 1347162; in the data active = plate-normalised HSF1 focus index below about 0.46). The conditions noted are these: human cells, at 10 µM; SSMD: measured here: HSF1 foci SSMD mean; cell count: measured here: cell number; plate-normalised HSF1 focus index: stronger effect = lower value.
Where [13] appears, read: stronger effect = lower value, cell number ratio, induced over uninduced.
Where [14] appears, read: measured here: relative caspase fold change +Dox/-Dox.
[15] abbreviates: measured here: total cells with miR-34 induction, stronger effect = lower value.
The mark [16] stands for this setting: measured here: total cells without miR-34 induction.
Setting [17] is: MELAS cybrid survival, CellTiter-Glo 48 h, stronger effect = higher value.
The mark [18] stands for this setting: Rieske KO mouse fibroblast survival, CellTiter-Glo 72 h.

On to `Cc1ccc(C(=O)Nc2cccc(C(F)(F)F)c2)cc1Nc1nc(-c2cccnc2)nc2c1cnn2C`, for which the AC50 in assay [1] was 16600 nM (active); in [3], 18700 nM (active); in assay [4], 16600 nM (active); in assay [5], 18600 nM (active); in assay [6] it was 23500 nM (active); in [7], 20900 nM (active). The molecule was classed as inactive in assay [2] and in assay [8]. Also, the fold change in assay [9] (setting [13]) is 1.02 (inactive); in assay [9] (setting [14]), 1.01. Moreover, the cell count in assay [9] (setting [15]) was determined as 4020; in assay [9] (setting [16]) it was 3950. The z-score is -0.539 in assay [10] (setting [17]) and 2.14 in assay [10] (setting [18]).
On to `O=C(c1cncc(Br)c1)N1CCC(N2CCCC2)CC1`, for which the molecule was called inactive in assay [1], in assay [2], in assay [3], in [4], in [5] and in assay [11]. For the same molecule, in assay [8], the result was inactive. Moreover, in assay [7], the AC50 was 13200 nM (active). Further, the fold change is 0.889 (inactive) in assay [9] (setting [13]) and 0.588 in assay [9] (setting [14]). The results for the cell count in assay [9] (setting [15]) and in assay [9] (setting [16]) were 7820 and 8800, respectively. The z-score in assay [10] (setting [17]) is -0.503 (inactive); in [10] (setting [18]), -0.908.
Take `Cn1c(=O)n(-c2ccc(C(C)(C)C#N)cc2)c2c3cc(-c4cnc5ccccc5c4)ccc3ncc21`: the AC50 in [1] is 481 nM (active); in assay [2], 2640 nM (active); in [3], 4180 nM (active); in assay [4], 23.5 nM (active); in [5], 855 nM (active); in [11] it was 135 nM (active). Also, in assay [7], the AC50 was 855 nM (active). In addition, in assay [12], the SSMD is -0.518. The molecule also yielded a cell count in [12] of 7130. For the same molecule, the plate-normalised HSF1 focus index in assay [12] is 0.984 (inactive).
`CC(C)c1noc(N2CCC(COc3ccc(-c4ccc(S(C)(=O)=O)cc4)nc3)CC2)n1`: the molecule was classed as inactive in assay [1], in assay [2], in assay [3], in assay [4], in assay [5] and in assay [6]. In addition, the call in assay [7] and in [8] was inactive. Moreover, the fold change in [9] (setting [13]) was 0.733 (inactive); in assay [9] (setting [14]), 1.55. Moreover, the cell count in assay [9] (setting [15]) stood at 5110; in assay [9] (setting [16]) it was 6980. Besides, the z-score in [10] (setting [17]) was -0.22 (inactive); in assay [10] (setting [18]), 0.941.
Take `CS(=O)(=O)c1ccc(-c2cnc(N)c(C(=O)Nc3ccccc3)n2)cc1`: the molecule was called inactive in assay [1], in assay [2], in [3], in assay [4], in [5] and in assay [6]. The result in assay [7] and in assay [8] was inactive. Moreover, the fold change was 1.01 (inactive) in assay [9] (setting [13]) and 0.481 in [9] (setting [14]). In addition, the cell count in [9] (setting [15]) was determined as 4300; in assay [9] (setting [16]), 4270. In addition, the z-score was -0.286 (inactive) in [10] (setting [17]) and 0.758 in [10] (setting [18]).
For the molecule `CCc1c(O)cc(O)c(C(=O)c2ccc(OCCN3CCOCC3)c(OC)c2)c1CC(=O)N(CCOC)CCOC`, the AC50 in assay [1] was 235 nM (active); in assay [2], 3320 nM (active); in assay [3], 372 nM (active); in assay [4], 1320 nM (active); in assay [5], 833 nM (active); in assay [11], 742 nM (active). Also, the AC50 in [7] is 742 nM (active). In [8], the outcome was inactive. Moreover, the values for the fold change in assay [9] (setting [13]) and in assay [9] (setting [14]) were 1.03 (inactive) and 0.454, respectively. The cell count is 3640 in [9] (setting [15]) and 3520 in assay [9] (setting [16]). For the same molecule, the z-score in [10] (setting [17]) is -0.316 (inactive); in assay [10] (setting [18]), 0.722.
